Test systems include DU-145 prostate; MALME-3M melanoma; MDA-MB-231 breast; RXF 393 renal; SF-268 CNS; SF-295 CNS; SF-539 CNS; UACC-257 melanoma; M14 melanoma; HCT-15 colon; HT29 colon; SNB-75 CNS; SNB-19 CNS; U251 CNS; PC-3 prostate; SK-MEL-5 melanoma; UACC-62 melanoma; LOX IMVI melanoma; SK-MEL-28 melanoma; K-562 leukemia.
Common to all, as to experiment: NCI-60 one-dose screen, 48 h (100 = growth as untreated, 0 = no growth, -100 = all killed)
What all share (conditions): 10 µM

The source of these data is PubChem BioAssay (NCI).

Compounds without any hit were thinned out: in the full panel of roughly 83,000, 20% have a hit.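 Method: cells in 96-well plates; compound added at one concentration; 48 h incubation; percent growth measured; values under 10 scored active.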 Values without a mark were called inactive. Active and inactive are the calls of the source.

With `O=c1[nH]c(=O)n(C2C[C@H](O)[C@@H](CO)O2)cc1C(F)(F)F` (some centres undefined), the growth with DU-145 prostate is 123%; in the assay with MALME-3M melanoma, 107%; in the assay on MDA-MB-231 breast it was 107%; with RXF 393 renal, 116%; with SF-268 CNS, 114%; in the assay with SF-295 CNS, 92.5%. The growth was 112% with SF-539 CNS; 107% in the assay on UACC-257 melanoma; 108% with M14 melanoma; 107% in the assay with HCT-15 colon; 103% in the assay with HT29 colon; 94.3% in the assay with SNB-75 CNS. Also, the growth is 119% with SNB-19 CNS; 102% with U251 CNS; 91.9% in the assay with PC-3 prostate; 106% with SK-MEL-5 melanoma; 108% in the assay with UACC-62 melanoma; 103% with LOX IMVI melanoma. The growth with SK-MEL-28 melanoma is 120%.

`C#C[C@]1(O)CCC2C3CCc4cc(OC5CCCC5)ccc4C3CC[C@@]21C` (some centres undefined): the growth in the assay with DU-145 prostate is 89%; in the assay on MALME-3M melanoma, 121%; in the assay with MDA-MB-231 breast, 50.6%; with RXF 393 renal, 97.7%; in the assay on SF-268 CNS, 71.3%; in the assay on SF-295 CNS, 77.2%. Moreover, the growth with SF-539 CNS was 101%; in the assay on UACC-257 melanoma it was 92.6%; in the assay on M14 melanoma, 80.2%; in the assay on HCT-15 colon it was 24%; with HT29 colon, 0.124% (active); in the assay with SNB-75 CNS, 96%. The growth was 104% in the assay with SNB-19 CNS; 69.9% in the assay on U251 CNS; 100% in the assay on SK-MEL-5 melanoma; 81.1% with UACC-62 melanoma; 42% in the assay on LOX IMVI melanoma; 103% in the assay on SK-MEL-28 melanoma.

As for `COc1cc2nc(SCC(=O)Nc3cc(OC)c(OC)c(OC)c3)n(Cc3ccccc3)c(=O)c2cc1OC`, the growth with DU-145 prostate is 54.6%; with MALME-3M melanoma, 45.6%; in the assay with MDA-MB-231 breast, 41%; in the assay on RXF 393 renal it was 36.7%; in the assay on SF-268 CNS it was 39.5%; with SF-295 CNS, 45.8%. The growth with SF-539 CNS was 6.77% (active); in the assay with UACC-257 melanoma, 20.6%; in the assay with M14 melanoma, 39.3%; in the assay with HCT-15 colon it was 90.2%; with HT29 colon, 61.9%; in the assay with SNB-75 CNS, -1.98% (active). In addition, the growth in the assay with SNB-19 CNS is 63.7%; in the assay with U251 CNS it was 6.92% (active); in the assay with PC-3 prostate, 35.8%; in the assay on SK-MEL-5 melanoma, 67.2%; in the assay with UACC-62 melanoma, 76.3%; in the assay with LOX IMVI melanoma, 68.7%. For the same compound, in the assay with SK-MEL-28 melanoma, the growth was 60.5%.

Take `CN(C)CCCN1c2ccccc2CCc2ccc(Cl)cc21`: the growth in the assay on DU-145 prostate is 87.1%; with MALME-3M melanoma it was 36.7%; in the assay on MDA-MB-231 breast, 15.8%; in the assay with RXF 393 renal, 28.3%; with SF-268 CNS it was 59.4%; in the assay with SF-295 CNS it was 75.6%. Also, the growth in the assay with SF-539 CNS was 83.5%; with UACC-257 melanoma, -11.9% (active); with M14 melanoma, 7.07% (active); in the assay on HCT-15 colon it was 51.4%; with HT29 colon, 18.8%; in the assay on SNB-75 CNS, 39.2%. Besides, the growth in the assay on SNB-19 CNS was 96.1%; in the assay on U251 CNS, 55.4%; in the assay on PC-3 prostate, 40.8%; with SK-MEL-5 melanoma, -29.7% (active); in the assay on UACC-62 melanoma it was 7.82% (active); in the assay with LOX IMVI melanoma, 56.9%. The growth in the assay with SK-MEL-28 melanoma is 36.9%.

On to `C[C@H]1[C@H](OC(=O)CCC(=O)O)O[C@@H]2O[C@]3(C)CC[C@H]4[C@H](C)CC[C@@H]1[C@@]24OO3`, for which the growth in the assay with DU-145 prostate was 82.7%; with MALME-3M melanoma, 74.8%; with MDA-MB-231 breast, 65.1%; with RXF 393 renal it was 55.9%; in the assay with SF-268 CNS it was 55.6%; in the assay on SF-295 CNS it was 11.6%. Besides, the growth with SF-539 CNS was 31.9%; in the assay on UACC-257 melanoma, 50.8%; in the assay with M14 melanoma, 39.7%; in the assay on HCT-15 colon it was 16.7%; in the assay on HT29 colon, 23.8%; in the assay on SNB-75 CNS, 61.8%. The growth in the assay on SNB-19 CNS was 57.9%; with U251 CNS, 36.5%; in the assay on PC-3 prostate, 25%; in the assay with SK-MEL-5 melanoma, 28%; in the assay with UACC-62 melanoma, 36.4%; in the assay with LOX IMVI melanoma, -49.5% (active). Also, in the assay with SK-MEL-28 melanoma, the growth was 70.5%.

Turning to `CN1CCN(c2cc3c(cc2F)c(=O)c(C(=O)O)cn3-c2ccc(F)cc2)CC1`, the growth was 118% in the assay on DU-145 prostate; 96.3% with MALME-3M melanoma; 109% with MDA-MB-231 breast; 116% in the assay with RXF 393 renal; 93.2% in the assay with SF-268 CNS; 99.8% in the assay with SF-295 CNS. Further, the growth with SF-539 CNS was 99.7%; in the assay with UACC-257 melanoma, 105%; in the assay on M14 melanoma it was 93%; in the assay on HCT-15 colon it was 99.2%; in the assay with HT29 colon, 91.2%; with SNB-75 CNS it was 55.2%. For the same compound, the growth in the assay with SNB-19 CNS is 98.2%; with U251 CNS it was 106%; with PC-3 prostate it was 90.4%; with SK-MEL-5 melanoma, 95.5%; in the assay with UACC-62 melanoma, 90.2%; in the assay on LOX IMVI melanoma it was 84.7%. For the same compound, in the assay with SK-MEL-28 melanoma, the growth is 105%.

Regarding `Cc1ccc(C2NC(=S)N3C(c4ccc(C)cc4)NC(=S)N23)cc1` (centres undefined), the growth with DU-145 prostate is 18.7%; with K-562 leukemia, 5.27% (active); in the assay on MDA-MB-231 breast, 59.4%; with SF-268 CNS it was 37.6%; in the assay with SF-295 CNS, 6.72% (active); with SF-539 CNS, 13.9%. The growth was -22.5% (active) in the assay with UACC-257 melanoma; -26.5% (active) in the assay with M14 melanoma; 29.5% in the assay with HCT-15 colon; 17.8% in the assay with HT29 colon; 127% in the assay with SNB-75 CNS; 44.5% in the assay with SNB-19 CNS. The growth in the assay with U251 CNS was 28.3%; with PC-3 prostate, 34.4%; with SK-MEL-5 melanoma, 17.1%; in the assay on LOX IMVI melanoma it was 51.4%; in the assay on SK-MEL-28 melanoma, 58.7%.

In the case of `Cc1ccccc1N1C(=O)c2cc(S(N)(=O)=O)c(Cl)cc2NC1C` (centres undefined), the growth in the assay on DU-145 prostate is 111%; in the assay with MALME-3M melanoma it was 103%; with MDA-MB-231 breast, 119%; with RXF 393 renal it was 128%; in the assay with SF-268 CNS it was 106%; in the assay with SF-295 CNS, 103%. For the same compound, the growth is 111% in the assay with SF-539 CNS; 102% in the assay with UACC-257 melanoma; 111% in the assay with M14 melanoma; 108% in the assay on HCT-15 colon; 101% in the assay with HT29 colon; 87.1% in the assay on SNB-75 CNS. Further, the growth in the assay with SNB-19 CNS was 116%; with U251 CNS, 105%; with PC-3 prostate, 93.6%; in the assay on SK-MEL-5 melanoma, 104%; with UACC-62 melanoma it was 114%; in the assay with LOX IMVI melanoma, 99.7%. For the same compound, the growth in the assay with SK-MEL-28 melanoma was 116%.
